# Laboratory results: the supplement of paper PMC6897291
# Key:
# U-2932 [1] = test: growth inhibition by drug alone (1 - RLU/untreated control) (fraction); higher = stronger inhibition; details: 177Lu-lilotomab satetraxetan 0 ug/ml
# In short: (§1)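 RIVA or U-2932 cells were left untreated or pretreated for 18 h with a radiolabelled anti-CD37 antibody conjugate (~600 MBq/mg) at 0.5 µg/ml for RIVA or 1 µg/ml for U-2932. The cells were then washed and seeded at 3,000 cells/well on plates pre-printed with the Selleck Cambridge Cancer Compound library, dosed at 10/100 nM for RIVA and 10/1,000 nM for U-2932. From day 3, RealTime-Glo luminescence was read daily after 1 h at 37°C. Growth inhibition was taken as one minus RLU over the mean of the untreated no-drug wells, of which there were 48 per plate.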
# RIVA [2] = test: as above; details: 177Lu-lilotomab satetraxetan 0 ug/ml
# In short: as §1
# U-2932 [3] = test: growth inhibition by drug plus 177Lu-lilotomab satetraxetan (1 - RLU/untreated control) (fraction); higher = stronger inhibition; details: 177Lu-lilotomab satetraxetan 1 ug/ml
# In short: as §1
# RIVA [4] = test: as above; details: 177Lu-lilotomab satetraxetan 0.5 ug/ml
# In short: as §1
SMILES,"growth inhibition by drug alone (U-2932 [1]; 10 nM, time (day): 3)","growth inhibition by drug alone (U-2932 [1]; 10 nM, time (day): 4)","growth inhibition by drug alone (U-2932 [1]; 10 nM, time (day): 5)","growth inhibition by drug alone (U-2932 [1]; 10 nM, time (day): 6)","growth inhibition by drug alone (U-2932 [1]; 1000 nM, time (day): 3)","growth inhibition by drug alone (U-2932 [1]; 1000 nM, time (day): 4)","growth inhibition by drug alone (U-2932 [1]; 1000 nM, time (day): 5)","growth inhibition by drug alone (U-2932 [1]; 1000 nM, time (day): 6)","growth inhibition by drug alone (RIVA [2]; 10 nM, time (day): 3)","growth inhibition by drug alone (RIVA [2]; 10 nM, time (day): 4)","growth inhibition by drug alone (RIVA [2]; 10 nM, time (day): 5)","growth inhibition by drug alone (RIVA [2]; 10 nM, time (day): 6)","growth inhibition by drug alone (RIVA [2]; 100 nM, time (day): 3)","growth inhibition by drug alone (RIVA [2]; 100 nM, time (day): 4)","growth inhibition by drug alone (RIVA [2]; 100 nM, time (day): 5)","growth inhibition by drug alone (RIVA [2]; 100 nM, time (day): 6)","growth inhibition by drug plus 177Lu-lilotomab satetraxetan (U-2932 [3]; 10 nM, time (day): 3)","growth inhibition by drug plus 177Lu-lilotomab satetraxetan (U-2932 [3]; 10 nM, time (day): 4)","growth inhibition by drug plus 177Lu-lilotomab satetraxetan (U-2932 [3]; 10 nM, time (day): 5)","growth inhibition by drug plus 177Lu-lilotomab satetraxetan (U-2932 [3]; 10 nM, time (day): 6)","growth inhibition by drug plus 177Lu-lilotomab satetraxetan (U-2932 [3]; 1000 nM, time (day): 3)","growth inhibition by drug plus 177Lu-lilotomab satetraxetan (U-2932 [3]; 1000 nM, time (day): 4)","growth inhibition by drug plus 177Lu-lilotomab satetraxetan (U-2932 [3]; 1000 nM, time (day): 5)","growth inhibition by drug plus 177Lu-lilotomab satetraxetan (U-2932 [3]; 1000 nM, time (day): 6)","growth inhibition by drug plus 177Lu-lilotomab satetraxetan (RIVA [4]; 10 nM, time (day): 3)","growth inhibition by drug plus 177Lu-lilotomab satetraxetan (RIVA [4]; 10 nM, time (day): 4)","growth inhibition by drug plus 177Lu-lilotomab satetraxetan (RIVA [4]; 10 nM, time (day): 5)","growth inhibition by drug plus 177Lu-lilotomab satetraxetan (RIVA [4]; 10 nM, time (day): 6)","growth inhibition by drug plus 177Lu-lilotomab satetraxetan (RIVA [4]; 100 nM, time (day): 3)","growth inhibition by drug plus 177Lu-lilotomab satetraxetan (RIVA [4]; 100 nM, time (day): 4)","growth inhibition by drug plus 177Lu-lilotomab satetraxetan (RIVA [4]; 100 nM, time (day): 5)","growth inhibition by drug plus 177Lu-lilotomab satetraxetan (RIVA [4]; 100 nM, time (day): 6)"
C[C@@H]1CN(CC(=O)Nc2ccc3c(c2)Cc2cccc(-c4cc(=O)cc(N5CCOCC5)o4)c2S3)C[C@H](C)O1,0.00343,-0.0228,-0.128,-0.257,-0.073,-0.0366,-0.0776,-0.17,-0.0136,-0.0829,-0.153,-0.417,-0.282,-0.285,-0.284,-0.465,-0.0592,-0.0257,-0.0361,-0.0183,-0.0688,0.0229,0.0334,0.0421,0.275,0.441,0.452,0.479,0.232,0.357,0.37,0.373
CCN(CC)CCCC(C)Nc1nc(C)cc(Nc2ccc3nc(C)cc(N)c3c2)n1 (stereo not drawn),0.0927,0.0716,-0.114,-0.134,0.0662,0.0733,-0.022,-0.107,-0.0541,-0.0225,-0.0658,-0.279,-0.31,-0.199,-0.249,-0.391,0.0413,0.106,0.161,0.181,0.092,0.11,0.165,0.255,0.572,0.606,0.627,0.625,0.489,0.538,0.548,0.545
C[C@H](NC(=O)Cc1cc(F)cc(F)c1)C(=O)N[C@H](C(=O)OC(C)(C)C)c1ccccc1,-0.0234,-0.0325,-0.047,-0.000319,-0.0711,-0.073,-0.0673,-0.0373,-0.112,-0.175,-0.192,-0.264,-0.299,-0.293,-0.297,-0.351,-0.0297,0.0223,0.0667,0.147,-0.025,0.0181,0.0285,0.158,0.498,0.535,0.549,0.545,0.341,0.426,0.437,0.445
CN(Cc1cnc2nc(N)nc(N)c2n1)c1ccc(C(=O)N[C@@H](CCC(=O)O)C(=O)O)cc1 [Abitrexate (Methotrexate)],-0.0461,-0.0435,-0.0522,-0.0907,0.866,0.93,0.956,0.968,-0.206,-0.255,-0.282,-0.39,-0.038,-0.184,-0.173,-0.287,-0.123,-0.083,-0.0233,0.0372,0.851,0.924,0.957,0.972,0.364,0.489,0.508,0.521,0.452,0.49,0.483,0.457
